# Counter-ions that a name gives are not always drawn. ± gives the standard deviation of the averaged measurements.
# Experiments:
# [1] = system: Saccharomyces cerevisiae BY4741 SeMeCo community; experiment: mean cell size (pixel area) (pixels); higher = larger cells; conditions: 10 µM; 24 h; SM minimal medium
# In short: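 Mean cell pixel area per well was determined by automated confocal microscopy with Harmony analysis of paraformaldehyde-fixed cells. The cells, a Saccharomyces cerevisiae BY4741 community of four plasmids that each complement one auxotrophy and carry a fluorescent marker, were incubated for 24 h with drug at a final 10 µM in SM medium in 384-well plates. Numbers are averaged over 3 replicates. Same SeMeCo high-content imaging drug screen: Selleck FDA-approved drugs at 10 µM, 24 h in SM medium, 384-well plates, 3 replicates.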
# [2] = system: Saccharomyces cerevisiae BY4741 SeMeCo community; experiment: z-score of prototroph abundance vs DMSO median; higher = larger share of this subpopulation than in DMSO controls; conditions: 10 µM; 24 h; SM minimal medium; subpopulation (auxotrophy): Prototroph
# In short: (§1)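 A community of Saccharomyces cerevisiae BY4741 was built from four plasmids that each restored one auxotrophy and encoded a distinct fluorescent protein. Pre-grown overnight to OD600 1.0 and diluted to 0.3, it was dispensed at 70 µl into 384-well plates acoustically predosed with library drugs for a final 10 µM, and grown 24 h in minimal SM medium. Cells were then paraformaldehyde-fixed and imaged by automated confocal microscopy. Thresholds and autofluorescence correction came from single-auxotroph fluorescent strains, and each subpopulation's abundance was scored as a z-score relative to the vehicle-well median.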
# [3] = system: Saccharomyces cerevisiae BY4741 SeMeCo community; experiment: z-score of subpopulation abundance vs DMSO median, subpopulation auxotrophic for M; higher = larger share of this subpopulation than in DMSO controls; conditions: 10 µM; 24 h; SM minimal medium; subpopulation (auxotrophy): M
# In short: as §1
# [4] = system: Saccharomyces cerevisiae BY4741 SeMeCo community; experiment: z-score of subpopulation abundance vs DMSO median, subpopulation auxotrophic for L; higher = larger share of this subpopulation than in DMSO controls; conditions: 10 µM; 24 h; SM minimal medium; subpopulation (auxotrophy): L
# In short: as §1
# [5] = system: Saccharomyces cerevisiae BY4741 SeMeCo community; experiment: z-score of subpopulation abundance vs DMSO median, subpopulation auxotrophic for U; higher = larger share of this subpopulation than in DMSO controls; conditions: 10 µM; 24 h; SM minimal medium; subpopulation (auxotrophy): U
# In short: as §1
# [6] = system: Saccharomyces cerevisiae BY4741 SeMeCo community; experiment: z-score of subpopulation abundance vs DMSO median, subpopulation auxotrophic for H; higher = larger share of this subpopulation than in DMSO controls; conditions: 10 µM; 24 h; SM minimal medium; subpopulation (auxotrophy): H
# In short: as §1
# [7] = system: Saccharomyces cerevisiae BY4741 SeMeCo community; experiment: z-score of subpopulation abundance vs DMSO median, subpopulation auxotrophic for LU; higher = larger share of this subpopulation than in DMSO controls; conditions: 10 µM; 24 h; SM minimal medium; subpopulation (auxotrophy): LU
# In short: as §1
# [8] = system: Saccharomyces cerevisiae BY4741 SeMeCo community; experiment: z-score of subpopulation abundance vs DMSO median, subpopulation auxotrophic for LM; higher = larger share of this subpopulation than in DMSO controls; conditions: 10 µM; 24 h; SM minimal medium; subpopulation (auxotrophy): LM
# In short: as §1
# [9] = system: Saccharomyces cerevisiae BY4741 SeMeCo community; experiment: z-score of subpopulation abundance vs DMSO median, subpopulation auxotrophic for HU; higher = larger share of this subpopulation than in DMSO controls; conditions: 10 µM; 24 h; SM minimal medium; subpopulation (auxotrophy): HU
# In short: as §1
# [10] = system: Saccharomyces cerevisiae BY4741 SeMeCo community; experiment: z-score of subpopulation abundance vs DMSO median, subpopulation auxotrophic for HL; higher = larger share of this subpopulation than in DMSO controls; conditions: 10 µM; 24 h; SM minimal medium; subpopulation (auxotrophy): HL
# In short: as §1
# [11] = system: Saccharomyces cerevisiae BY4741 SeMeCo community; experiment: z-score of subpopulation abundance vs DMSO median, subpopulation auxotrophic for HLU; higher = larger share of this subpopulation than in DMSO controls; conditions: 10 µM; 24 h; SM minimal medium; subpopulation (auxotrophy): HLU
# In short: as §1
# [12] = system: Saccharomyces cerevisiae BY4741 SeMeCo community; experiment: z-score of subpopulation abundance vs DMSO median, subpopulation auxotrophic for HLM; higher = larger share of this subpopulation than in DMSO controls; conditions: 10 µM; 24 h; SM minimal medium; subpopulation (auxotrophy): HLM
# In short: as §1
# [13] = system: Saccharomyces cerevisiae BY4741 SeMeCo community; experiment: z-score of subpopulation abundance vs DMSO median, subpopulation auxotrophic for HUM; higher = larger share of this subpopulation than in DMSO controls; conditions: 10 µM; 24 h; SM minimal medium; subpopulation (auxotrophy): HUM
# In short: as §1
# [14] = system: Saccharomyces cerevisiae BY4741 SeMeCo community; experiment: z-score of subpopulation abundance vs DMSO median, subpopulation auxotrophic for LUM; higher = larger share of this subpopulation than in DMSO controls; conditions: 10 µM; 24 h; SM minimal medium; subpopulation (auxotrophy): LUM
# In short: as §1
# [15] = system: Saccharomyces cerevisiae BY4741 SeMeCo community; experiment: z-score of subpopulation abundance vs DMSO median, subpopulation auxotrophic for HLUM; higher = larger share of this subpopulation than in DMSO controls; conditions: 10 µM; 24 h; SM minimal medium; subpopulation (auxotrophy): HLUM
# In short: as §1
# [16] = system: Saccharomyces cerevisiae BY4741 SeMeCo community; experiment: z-score of subpopulation abundance vs DMSO median, subpopulation auxotrophic for UM; higher = larger share of this subpopulation than in DMSO controls; conditions: 10 µM; 24 h; SM minimal medium; subpopulation (auxotrophy): UM
# In short: as §1
# [17] = system: Saccharomyces cerevisiae BY4741 SeMeCo community; experiment: z-score of subpopulation abundance vs DMSO median, subpopulation auxotrophic for HM; higher = larger share of this subpopulation than in DMSO controls; conditions: 10 µM; 24 h; SM minimal medium; subpopulation (auxotrophy): HM
# In short: as §1
Structure (SMILES),mean cell size [1],z-score of prototroph abundance [2],z-score of subpopulation abundance [3],z-score of subpopulation abundance [4],z-score of subpopulation abundance [5],z-score of subpopulation abundance [6],z-score of subpopulation abundance [7],z-score of subpopulation abundance [8],z-score of subpopulation abundance [9],z-score of subpopulation abundance [10],z-score of subpopulation abundance [11],z-score of subpopulation abundance [12],z-score of subpopulation abundance [13],z-score of subpopulation abundance [14],z-score of subpopulation abundance [15],z-score of subpopulation abundance [16],z-score of subpopulation abundance [17]
CCCCNc1ccc(C(=O)OCCN(C)C)cc1 [Tetracaine HCl],12.52 ± 0.015,-0.78,0.03,-0.03,0.72,-0.2,1.2,0.43,0.08,0,-0.27,0.52,0.58,0,0.94,–,–
CC1=C[C@H]2C(=O)O[C@H]3C[C@@H](C/C=C(\C)C[C@@H](C)/C=C/C=C4\CO[C@H](/C1=N\O)[C@@]42O)O[C@@]1(CC[C@H](C)[C@@H](C)O1)C3.CC[C@H]1O[C@]2(CC[C@@H]1C)C[C@@H]1C[C@@H](C/C=C(\C)C[C@@H](C)/C=C/C=C3\CO[C@@H]4/C(=N\O)C(C)=C[C@@H](C(=O)O1)[C@]34O)O2 [Milbemycin Oxime],12.36 ± 0.099,–,-1.4,0.14,-0.74,2.17,-0.7,-0.44,0.42,1.42,-0.11,-0.22,0.03,-0.87,-0.41,-1.12,–
COCC(=O)Nc1cc(Sc2ccccc2)ccc1N=C(NC(=O)OC)NC(=O)OC [Febantel],12.3 ± 0.18,-0.31,1.45,-0.03,-1.73,0.91,-0.37,0.89,-0.73,1.03,-0.05,0.64,-0.11,0.02,-0.82,-0.56,–
CCCN1CCCC[C@H]1C(=O)Nc1c(C)cccc1C [Ropivacaine],12.24 ± 0.031,0.72,0.5,-0.8,-0.73,-0.64,-1.21,0.11,-0.86,-0.66,-0.32,-0.22,-0.48,-0.83,-0.55,–,–
Cc1onc(-c2ccccc2)c1-c1ccc(S(N)(=O)=O)cc1 [Valdecoxib],12.3 ± 0.17,1,-0.21,0.01,-0.55,-0.55,-0.06,0.09,-0.23,-0.64,-0.52,-0.74,-0.83,-0.21,-0.56,-0.64,–
CCCN[C@H]1CCc2nc(N)sc2C1 [Pramipexole],12.3 ± 0.16,-0.22,-0.13,-0.15,–,-0.21,0.21,-0.62,1.27,0.63,0.75,0.06,0.71,0.35,0.18,0.05,–
Cc1ccc(Nc2c(F)cccc2Cl)c(CC(=O)O)c1 [Lumiracoxib],12.9 ± 0.21,1.08,0.63,-1.37,-0.66,-0.79,-1.15,–,-1.07,–,-0.53,3.33,-1.5,-0.56,-0.5,-0.4,0

# Reference: the supplement of paper PMC8975748
